Data published in PubChem BioAssay (EPA / NIEHS).
Records with an inconclusive call do not appear. Active and inactive are the calls of the source. Rule for the calls, unless noted: active = hit-call score of the fitted dose curve at least 0.9, where 1 is the maximum; inconclusive = response in the unintended direction; inactive = score below 0.9.

What was measured:
[1] = CEETOX_H295R_ESTRADIOL_noMTC: CeeTox H295R High-throughput Steroidogenesis Assay for Estradiol, maximum tolerated concentration (MTC) filtered results only (AID 2283919; active = hit-call score of the fitted dose curve at least 0.9, where 1 is the maximum; inactive = score below 0.9); conditions: actives raise or lower the signal
Protocol: (§1) CEETOX_H295R is a cell-based, multiplexed-readout assay that uses H295R, a human adrenal gland cell line, with measurements taken at 48 hours after chemical dosing in a 96-well plate.CEETOX_H295R_ESTRADIOL_noMTC is one of 12 assay component(s) measured or calculated from the CEETOX_H295R assay (11 hormones and 1 viability assay). It is designed to make measurements of hormone induction, a form of inducible reporter, as detected with absorbance signals by HPLC-MS-MS technology. The concentrations for these components have not been pre-filtered for the maximum tolerated concentration (MTC) based on the MTT assay (_noMTC).Data from the assay component CEETOX_H295R_ESTRADIOL_noMTC was analyzed into 1 assay endpoint. This assay endpoint, CEETOX_H295R_ESTRADIOL_noMTC, was analyzed with bidirectional fitting relative to DMSO as the negative control and baseline of activity. Using a type of inducible reporter, gain or loss-of-signal activity using HPLC-MS-MS was used to understand synthesis of Estradiol in H295R cell line at 48hr of chemical exposure, without filtering concentrations for maximum tolerated concentration (MTC). To generalize the intended target to other relatable targets, this assay endpoint is annotated to the steroid hormone intended target family, where the subfamily is estrogens.
Cell culture and media preparation procedures were conducted in accordance with OECD Test No. 456 guidelines, with minor modifications. H295R cells (ATCC CRL-2128) were expanded for 5 passages and frozen in batches in liquid nitrogen. Prior to the steroidogenesis assay, H295R cells were thawed and passed at least 4 times. The maximum passage was 10. […] For steroid quantification, media samples were shipped to OpAns, LLC (Durham, NC) on dry ice, and samples were thawed to room temperature prior to liquid-liquid extraction. […] Steroid hormones were separated by HPLC, eluted using a reverse phase C18 gradient with electrospray positive ionization, followed by quantification by tandem mass spectrometry (MS/MS). Data were acquired on a MassHunter Workstation Acquisition version B03.01 (Agilent Technologies, Inc.) and processed using MassHunter Quantitative Analysis for QQQ. Accuracy was determined for each hormone analyte from 3 standards to determine upper and lower limits of quantification (ULOQ and LLOQ, respectively) using a 7-point standard curve. Precision and accuracy of the extraction and quantification methods were calculated as the percent relative standard deviation (%RSD) of the spiked standards and percent spiked standard recovered, respectively. […] Test medium was removed following chemical exposure, and cell viability was evaluated in the same wells by MTT. […]

[2] = CEETOX_H295R_PROG_noMTC: CeeTox H295R High-throughput Steroidogenesis Assay for Progesterone (PROG), maximum tolerated concentration (MTC) filtered results only (AID 2283920; active = hit-call score of the fitted dose curve at least 0.9, where 1 is the maximum; inactive = score below 0.9); conditions: actives raise or lower the signal
Method in brief: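 H295R human adrenal cells were prestimulated 48 h with 10 uM forskolin, then exposed 48 h to test chemical (0.1% DMSO final). Progesterone in medium was quantified by HPLC-MS/MS; bidirectional fitting versus DMSO, concentrations not MTC-filtered.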

[3] = CEETOX_H295R_ESTRONE_noMTC: CeeTox H295R High-throughput Steroidogenesis Assay for Estrone, maximum tolerated concentration (MTC) filtered results only (AID 2283921; active = hit-call score of the fitted dose curve at least 0.9, where 1 is the maximum; inactive = score below 0.9); conditions: actives raise or lower the signal
Protocol: as §1, with “plate.CEETOX_H295R_ESTRONE_noMTC” for “plate.CEETOX_H295R_ESTRADIOL_noMTC”, “CEETOX_H295R_ESTRONE_noMTC” for “CEETOX_H295R_ESTRADIOL_noMTC”, “CEETOX_H295R_ESTRONE_noMTC,” for “CEETOX_H295R_ESTRADIOL_noMTC,”, “Estrone” for “Estradiol”
Cell culture and media preparation procedures were conducted in accordance with OECD Test No. 456 guidelines, with minor modifications. H295R cells (ATCC CRL-2128) were expanded for 5 passages and frozen in batches in liquid nitrogen. […] For steroid quantification, media samples were shipped to OpAns, LLC (Durham, NC) on dry ice, and samples were thawed to room temperature prior to liquid-liquid extraction. […] Steroid hormones were separated by HPLC, eluted using a reverse phase C18 gradient with electrospray positive ionization, followed by quantification by tandem mass spectrometry (MS/MS). Data were acquired on a MassHunter Workstation Acquisition version B03.01 (Agilent Technologies, Inc.) and processed using MassHunter Quantitative Analysis for QQQ. Accuracy was determined for each hormone analyte from 3 standards to determine upper and lower limits of quantification (ULOQ and LLOQ, respectively) using a 7-point standard curve. Precision and accuracy of the extraction and quantification methods were calculated as the percent relative standard deviation (%RSD) of the spiked standards and percent spiked standard recovered, respectively. The goal was to achieve 100% accuracy (i.e., recover all spiked-in standard at quantification with minimal loss during run time) and good precision (i.e., have %RSD <15% to ensure reproducibility). Test medium was removed following chemical exposure, and cell viability was evaluated in the same wells by MTT. […]

PGR (gene 5241) [4] = target: PGR (gene 5241) (UniProt P06401); assay: TOX21_PR_BLA_Followup_Antagonist_ratio: Tox21 HEK293 Progesterone Receptor (PR) Antagonism Beta-lactamase Follow-Up Assay, Ratio (AID 2283934)
Chain of PGR (gene 5241) (P06401 whole entry, looked up, the tested form may be a part): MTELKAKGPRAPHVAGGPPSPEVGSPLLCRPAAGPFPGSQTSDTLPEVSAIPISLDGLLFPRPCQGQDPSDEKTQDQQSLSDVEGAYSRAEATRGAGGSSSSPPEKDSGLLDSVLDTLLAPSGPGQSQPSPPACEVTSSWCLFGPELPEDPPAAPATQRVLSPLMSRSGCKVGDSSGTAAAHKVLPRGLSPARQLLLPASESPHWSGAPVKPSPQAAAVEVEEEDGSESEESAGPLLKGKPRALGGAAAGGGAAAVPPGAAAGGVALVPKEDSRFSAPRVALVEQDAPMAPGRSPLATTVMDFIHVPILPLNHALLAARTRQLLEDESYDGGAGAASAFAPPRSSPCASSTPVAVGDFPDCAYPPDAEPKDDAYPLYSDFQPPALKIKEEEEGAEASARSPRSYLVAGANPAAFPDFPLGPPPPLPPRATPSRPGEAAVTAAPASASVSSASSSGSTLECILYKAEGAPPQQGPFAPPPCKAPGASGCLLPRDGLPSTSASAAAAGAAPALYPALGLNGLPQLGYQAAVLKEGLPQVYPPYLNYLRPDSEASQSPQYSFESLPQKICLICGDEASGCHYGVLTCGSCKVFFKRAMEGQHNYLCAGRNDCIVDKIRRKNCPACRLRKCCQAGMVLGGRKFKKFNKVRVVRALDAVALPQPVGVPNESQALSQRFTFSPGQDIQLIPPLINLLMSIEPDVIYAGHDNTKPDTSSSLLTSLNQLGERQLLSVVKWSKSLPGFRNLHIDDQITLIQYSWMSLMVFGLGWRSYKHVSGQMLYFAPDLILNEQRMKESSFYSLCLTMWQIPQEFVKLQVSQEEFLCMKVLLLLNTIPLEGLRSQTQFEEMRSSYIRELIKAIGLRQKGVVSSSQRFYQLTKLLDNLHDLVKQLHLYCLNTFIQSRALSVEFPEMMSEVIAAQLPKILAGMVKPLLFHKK
Method in brief: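 PR-UAS-bla HEK293T cells in medium with 2% charcoal-stripped FBS were treated with compounds plus 1 nM (final) promegestone (R5020) for 16 hr at 37C. LiveBLAzer B/G FRET substrate was then added for 2 h at room temperature; signal is cleaved/uncleaved substrate ratio versus DMSO.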

[5] = TOX21_PR_BLA_Followup_Agonist_viability: Viability Assessment in the Tox21 HEK293 Progesterone Receptor (PR) Agonism Beta-lactamase Follow-Up Assay (AID 2283935);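 note: signal loss means lower viability so actives are cytotoxic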
Method in brief: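 PR-UAS-bla HEK293T cells in 2% charcoal-stripped FBS medium, compound added after 6 hr plating, 16 hr at 37C/5% CO2. After bla FRET read, CellTiter-Glo added; luminescence read after 30 min at room temperature; signal loss marks cytotoxicity.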

[6] = TOX21_PR_BLA_Followup_Antagonist_viability: Viability Assessment in the Tox21 HEK293 Progesterone Receptor (PR) Antagonism Beta-lactamase Follow-Up Assay (AID 2283936);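 note: hits lower the luminescence signal meaning cytotoxicity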
Method in brief: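 PR-UAS-bla HEK293T cells (3,000/well, 2% charcoal-stripped FBS) given compound plus R5020 agonist, 16 h at 37C. CellTiter-Glo added after bla read, 30 min at room temperature; luminescence loss indicates cytotoxicity.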

PGR (gene 5241) [7] = target: PGR (gene 5241) (UniProt P06401); assay: TOX21_PR_LUC_Followup_Antagonist: Tox21 HEK293 Progesterone Receptor (PR) Antagonism Luciferase Follow-Up Assay (AID 2283938);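 note: curve fitted upward as signal gain over DMSO baseline despite antagonist label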
Method in brief: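 HEK293-PR-A-luc cells were precultured 5 days in medium with 10% charcoal-stripped FBS, seeded 3,000/well, then exposed to compounds in DMSO for 16 h at 37C. Luciferase was read by ONE-Glo luminescence after 30 min at room temperature.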

[8] = TOX21_PR_LUC_Followup_Antagonist_viability: Viability Assessment in the Tox21 HEK293 Progesterone Receptor (PR) Antagonism Luciferase Follow-Up Assay (AID 2283940)
Method in brief: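 HEK293-PR-A-luc cells, precultured 5 days in assay medium with 10% charcoal-stripped FBS, were seeded at 3,000 cells/well, treated with compounds in DMSO for 16 h at 37C, and viability was read as cellular ATP by CellTiter-Glo luminescence.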

PGR (gene 5241) [9] = target: PGR (gene 5241) (UniProt P06401); assay: TOX21_PR_BLA_Followup_Agonist_ratio: Tox21 HEK293 Progesterone Receptor (PR) Agonism Beta-lactamase Follow-Up Assay, Ratio (AID 2283933)
Method in brief: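 PR-UAS-bla HEK293T cells (GAL4-UAS beta-lactamase reporter) in medium with 2% charcoal-stripped FBS received compounds after 6 hr at 37C, then incubated 16 hr. LiveBLAzer FRET substrate added, 2 hr room temperature; cleaved/uncleaved (ch2/ch1) ratio fitted upward versus DMSO.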

PGR (gene 5241) [10] = target: PGR (gene 5241) (UniProt P06401); assay: TOX21_PR_LUC_Followup_Agonist: Tox21 HEK293 Progesterone Receptor (PR) Agonism Luciferase Follow-Up Assay (AID 2283937; active = hit-call score of the fitted dose curve at least 0.9, where 1 is the maximum; inactive = score below 0.9)
Method in brief: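 HEK293-PR-A-luc cells, pre-cultured 5 days in medium with 10% charcoal-stripped FBS, were seeded at 3,000 cells/well, rested 5 h at 37C, then exposed to compounds 16 h at 37C; luciferase read by ONE-Glo luminescence after 30 min.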

Measured: AC50

OC(c1ccc(Cl)cc1)(c1cncnc1)c1ccccc1Cl (stereo not drawn)
active: [1] 9.94 µM | [2] 2.67 µM | [3] 13.9 µM

COc1ccc(C(c2ccc(OC)cc2)C(Cl)(Cl)Cl)cc1
inactive: [5] | [6] | [8]
active: PGR (gene 5241) [4] 6.48 µM | PGR (gene 5241) [7] 15.2 µM

C=CC1(C)OC(=O)N(c2cc(Cl)cc(Cl)c2)C1=O (stereo not drawn)
inactive: PGR (gene 5241) [4] | [5] | [6] | PGR (gene 5241) [7] | [8]

CCOP(=S)(OCC)SCn1c(=O)oc2cc(Cl)ccc21
inactive: [5] | [6] | [8]
active: PGR (gene 5241) [4] 24.9 µM | PGR (gene 5241) [7] 32.8 µM

COC(=O)c1ccccc1C(=O)OC
inactive: [1] | [2] | [3]

COC(=O)N(OC)c1ccccc1COc1ccn(-c2ccc(Cl)cc2)n1
inactive: [5] | [6] | [8]
active: PGR (gene 5241) [4] 7.24 µM | PGR (gene 5241) [7] 13.6 µM

CCCCC(CC)COC(=O)c1ccccc1C(=O)OCC(CC)CCCC (stereo not drawn)
inactive: [1] | [2] | [3]

CON(C)C(=O)Nc1ccc(Cl)c(Cl)c1
inactive: PGR (gene 5241) [4] | [5] | [6] | [8]

CCCCOC(=O)c1ccccc1C(=O)OCCCC
inactive: [1] | [2] | [3]

N#CC(CCc1ccc(Cl)cc1)(Cn1cncn1)c1ccccc1 (stereo not drawn)
inactive: PGR (gene 5241) [9] | [5] | [6] | PGR (gene 5241) [10] | [8]
active: PGR (gene 5241) [4] 17.8 µM | PGR (gene 5241) [7] 22.5 µM
